# Results taken from ChEMBL document CHEMBL2218924, “A broad activity screen in support of a chemogenomic map for kinase signalling research and drug discovery” (Biochem J, 2013).
# What was measured:
# [1] = target: T1, Serine/threonine-protein kinase TBK1 (Homo sapiens) (UniProt Q9UHD2); settings: at 10 µM
# T1 sequence (whole entry): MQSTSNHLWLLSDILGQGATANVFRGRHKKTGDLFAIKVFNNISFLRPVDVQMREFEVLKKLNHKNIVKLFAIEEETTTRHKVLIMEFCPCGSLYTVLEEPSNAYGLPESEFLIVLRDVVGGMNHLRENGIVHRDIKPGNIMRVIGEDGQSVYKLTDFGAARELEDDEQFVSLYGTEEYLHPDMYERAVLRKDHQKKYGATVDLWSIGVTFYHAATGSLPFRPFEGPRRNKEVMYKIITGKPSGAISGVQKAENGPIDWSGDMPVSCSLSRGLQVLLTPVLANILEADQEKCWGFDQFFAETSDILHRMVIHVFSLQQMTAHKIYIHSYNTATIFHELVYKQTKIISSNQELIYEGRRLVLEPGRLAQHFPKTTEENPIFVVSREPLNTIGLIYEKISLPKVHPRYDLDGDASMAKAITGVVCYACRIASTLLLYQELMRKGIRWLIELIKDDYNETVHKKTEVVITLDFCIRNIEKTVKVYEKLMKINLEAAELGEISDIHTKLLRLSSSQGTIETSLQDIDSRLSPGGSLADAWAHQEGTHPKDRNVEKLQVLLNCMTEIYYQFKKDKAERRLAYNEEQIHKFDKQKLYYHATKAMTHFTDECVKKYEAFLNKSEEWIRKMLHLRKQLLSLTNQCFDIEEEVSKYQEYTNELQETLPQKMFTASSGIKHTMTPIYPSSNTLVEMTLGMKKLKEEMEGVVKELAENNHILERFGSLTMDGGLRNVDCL
# [2] = target: T2, TGF-beta receptor type-1 (Homo sapiens) (UniProt P36897); settings: at 1 µM
# T2 sequence (whole entry): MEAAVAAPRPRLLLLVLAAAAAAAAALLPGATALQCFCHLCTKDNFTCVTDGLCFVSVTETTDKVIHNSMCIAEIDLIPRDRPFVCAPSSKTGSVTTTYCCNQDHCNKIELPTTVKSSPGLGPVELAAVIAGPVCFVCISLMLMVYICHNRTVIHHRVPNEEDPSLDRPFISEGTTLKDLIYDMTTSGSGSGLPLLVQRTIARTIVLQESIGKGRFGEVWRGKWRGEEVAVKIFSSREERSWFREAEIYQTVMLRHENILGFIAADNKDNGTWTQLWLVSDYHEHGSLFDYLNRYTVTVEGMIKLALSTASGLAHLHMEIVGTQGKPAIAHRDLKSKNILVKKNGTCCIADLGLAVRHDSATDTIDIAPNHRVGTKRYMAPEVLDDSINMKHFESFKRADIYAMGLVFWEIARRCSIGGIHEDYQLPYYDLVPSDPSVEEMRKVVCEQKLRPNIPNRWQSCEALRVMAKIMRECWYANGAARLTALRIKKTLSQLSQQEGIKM
# [3] = target: T2, TGF-beta receptor type-1 (Homo sapiens); settings: at 10 µM
# [4] = target: Insulin-like growth factor 1 receptor (Homo sapiens) (UniProt P08069); settings: at 1 µM
# [5] = target: Insulin-like growth factor 1 receptor (Homo sapiens) (UniProt P08069); settings: at 10 µM
# [6] = target: T3, Inhibitor of nuclear factor kappa-B kinase subunit alpha (Homo sapiens) (UniProt O15111); settings: at 1 µM
# T3 sequence (whole entry): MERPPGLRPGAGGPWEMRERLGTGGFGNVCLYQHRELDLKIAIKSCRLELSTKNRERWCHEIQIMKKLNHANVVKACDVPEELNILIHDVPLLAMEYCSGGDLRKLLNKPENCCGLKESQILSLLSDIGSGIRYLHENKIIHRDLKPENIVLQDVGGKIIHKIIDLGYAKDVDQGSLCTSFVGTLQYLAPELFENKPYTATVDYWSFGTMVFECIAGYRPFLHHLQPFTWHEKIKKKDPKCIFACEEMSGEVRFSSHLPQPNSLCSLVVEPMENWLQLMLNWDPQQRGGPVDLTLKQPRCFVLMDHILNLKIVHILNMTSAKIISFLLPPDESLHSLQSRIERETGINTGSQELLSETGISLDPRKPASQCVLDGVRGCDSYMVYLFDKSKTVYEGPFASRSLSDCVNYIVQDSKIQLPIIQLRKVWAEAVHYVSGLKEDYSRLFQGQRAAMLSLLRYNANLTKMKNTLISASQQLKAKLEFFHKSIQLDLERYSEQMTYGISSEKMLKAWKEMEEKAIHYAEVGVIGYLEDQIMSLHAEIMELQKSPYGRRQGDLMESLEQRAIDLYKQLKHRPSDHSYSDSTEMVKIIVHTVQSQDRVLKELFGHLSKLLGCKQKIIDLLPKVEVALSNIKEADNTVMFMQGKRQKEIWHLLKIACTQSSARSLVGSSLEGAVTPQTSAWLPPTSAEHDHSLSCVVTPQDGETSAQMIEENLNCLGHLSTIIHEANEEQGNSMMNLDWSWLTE
# [7] = target: T3, Inhibitor of nuclear factor kappa-B kinase subunit alpha (Homo sapiens); settings: at 10 µM
# [8] = target: T4, Inhibitor of nuclear factor kappa-B kinase subunit beta (Homo sapiens) (UniProt O14920); settings: at 1 µM
# T4 sequence (whole entry): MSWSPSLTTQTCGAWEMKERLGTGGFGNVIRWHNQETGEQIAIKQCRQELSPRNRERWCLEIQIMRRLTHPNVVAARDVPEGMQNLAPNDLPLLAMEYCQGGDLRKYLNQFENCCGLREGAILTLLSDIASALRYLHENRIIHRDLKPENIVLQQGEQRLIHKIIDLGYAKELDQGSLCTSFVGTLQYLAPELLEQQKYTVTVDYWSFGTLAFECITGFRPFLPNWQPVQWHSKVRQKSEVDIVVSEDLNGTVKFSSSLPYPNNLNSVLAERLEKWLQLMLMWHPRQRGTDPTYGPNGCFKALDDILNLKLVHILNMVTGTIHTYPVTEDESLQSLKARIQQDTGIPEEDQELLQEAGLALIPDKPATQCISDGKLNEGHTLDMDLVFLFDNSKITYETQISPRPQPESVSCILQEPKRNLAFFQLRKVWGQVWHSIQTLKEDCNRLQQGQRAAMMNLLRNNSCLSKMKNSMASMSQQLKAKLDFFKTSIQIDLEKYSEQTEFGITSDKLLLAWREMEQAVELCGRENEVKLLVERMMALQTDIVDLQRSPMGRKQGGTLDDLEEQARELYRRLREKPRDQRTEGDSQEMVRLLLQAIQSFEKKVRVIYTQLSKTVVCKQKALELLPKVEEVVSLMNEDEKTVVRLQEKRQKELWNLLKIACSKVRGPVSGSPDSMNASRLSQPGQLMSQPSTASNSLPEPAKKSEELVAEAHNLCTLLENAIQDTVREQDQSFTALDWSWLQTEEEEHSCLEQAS
# [9] = target: T4, Inhibitor of nuclear factor kappa-B kinase subunit beta (Homo sapiens); settings: at 10 µM
# [10] = target: Insulin receptor (Homo sapiens) (UniProt P06213); settings: at 1 µM
# Insulin receptor (Homo sapiens), sequence (P06213 28-758 limits assumed): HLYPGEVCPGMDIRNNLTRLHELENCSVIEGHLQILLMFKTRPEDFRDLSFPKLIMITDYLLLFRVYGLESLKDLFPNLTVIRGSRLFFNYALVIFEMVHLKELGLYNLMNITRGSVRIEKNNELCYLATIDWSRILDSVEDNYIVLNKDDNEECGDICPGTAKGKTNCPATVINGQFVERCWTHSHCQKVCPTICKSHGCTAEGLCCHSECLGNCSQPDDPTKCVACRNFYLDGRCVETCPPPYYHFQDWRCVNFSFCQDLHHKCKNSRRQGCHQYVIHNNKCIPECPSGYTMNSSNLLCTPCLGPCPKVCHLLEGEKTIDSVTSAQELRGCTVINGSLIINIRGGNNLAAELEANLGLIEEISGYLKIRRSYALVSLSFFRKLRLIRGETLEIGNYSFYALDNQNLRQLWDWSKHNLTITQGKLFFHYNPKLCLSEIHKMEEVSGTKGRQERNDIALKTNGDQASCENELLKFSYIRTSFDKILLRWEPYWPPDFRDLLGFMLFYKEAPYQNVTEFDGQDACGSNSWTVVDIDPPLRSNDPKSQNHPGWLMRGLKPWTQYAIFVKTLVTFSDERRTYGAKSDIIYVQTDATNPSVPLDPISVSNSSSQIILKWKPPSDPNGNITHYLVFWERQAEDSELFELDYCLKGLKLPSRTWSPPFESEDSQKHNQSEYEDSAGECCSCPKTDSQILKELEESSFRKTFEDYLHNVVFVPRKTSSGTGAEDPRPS
# Insulin receptor (Homo sapiens), sequence (P06213 763-1382 limits assumed): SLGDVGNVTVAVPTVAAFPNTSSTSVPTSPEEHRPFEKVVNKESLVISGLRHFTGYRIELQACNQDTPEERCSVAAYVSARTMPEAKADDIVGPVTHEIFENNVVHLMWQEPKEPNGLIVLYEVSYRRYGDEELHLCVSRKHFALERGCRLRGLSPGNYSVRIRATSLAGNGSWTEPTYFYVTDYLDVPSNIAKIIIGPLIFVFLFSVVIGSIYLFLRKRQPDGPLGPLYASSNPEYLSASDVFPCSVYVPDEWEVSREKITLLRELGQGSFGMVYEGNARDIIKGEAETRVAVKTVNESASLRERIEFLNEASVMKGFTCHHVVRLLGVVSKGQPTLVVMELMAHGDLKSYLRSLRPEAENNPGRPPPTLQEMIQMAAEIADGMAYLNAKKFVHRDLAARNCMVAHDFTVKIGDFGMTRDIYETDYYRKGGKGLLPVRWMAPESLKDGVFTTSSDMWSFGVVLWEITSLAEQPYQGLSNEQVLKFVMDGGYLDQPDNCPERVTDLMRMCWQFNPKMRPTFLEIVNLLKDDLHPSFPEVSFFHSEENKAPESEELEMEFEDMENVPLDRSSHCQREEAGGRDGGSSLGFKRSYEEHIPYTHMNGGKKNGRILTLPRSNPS
# Insulin-like growth factor 1 receptor (Homo sapiens), sequence (P08069 31-736 limits assumed): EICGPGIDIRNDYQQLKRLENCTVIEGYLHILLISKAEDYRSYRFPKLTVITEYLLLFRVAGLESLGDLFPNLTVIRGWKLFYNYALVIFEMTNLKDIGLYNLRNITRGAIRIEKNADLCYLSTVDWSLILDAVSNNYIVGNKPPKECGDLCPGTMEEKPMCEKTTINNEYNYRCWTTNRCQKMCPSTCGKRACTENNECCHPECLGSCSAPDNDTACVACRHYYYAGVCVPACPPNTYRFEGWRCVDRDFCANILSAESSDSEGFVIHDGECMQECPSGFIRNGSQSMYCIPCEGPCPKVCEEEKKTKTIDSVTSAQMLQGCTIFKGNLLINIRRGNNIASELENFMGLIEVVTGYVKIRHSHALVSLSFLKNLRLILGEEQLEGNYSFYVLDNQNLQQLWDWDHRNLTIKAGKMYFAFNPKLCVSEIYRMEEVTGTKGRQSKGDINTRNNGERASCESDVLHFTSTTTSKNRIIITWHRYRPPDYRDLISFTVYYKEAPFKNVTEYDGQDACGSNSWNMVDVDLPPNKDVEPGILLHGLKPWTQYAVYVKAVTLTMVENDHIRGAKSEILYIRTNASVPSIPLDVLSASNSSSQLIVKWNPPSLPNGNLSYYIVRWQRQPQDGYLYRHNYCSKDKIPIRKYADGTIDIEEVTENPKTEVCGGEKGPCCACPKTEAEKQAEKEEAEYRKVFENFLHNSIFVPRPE
# Insulin-like growth factor 1 receptor (Homo sapiens), sequence (P08069 741-1367 limits assumed): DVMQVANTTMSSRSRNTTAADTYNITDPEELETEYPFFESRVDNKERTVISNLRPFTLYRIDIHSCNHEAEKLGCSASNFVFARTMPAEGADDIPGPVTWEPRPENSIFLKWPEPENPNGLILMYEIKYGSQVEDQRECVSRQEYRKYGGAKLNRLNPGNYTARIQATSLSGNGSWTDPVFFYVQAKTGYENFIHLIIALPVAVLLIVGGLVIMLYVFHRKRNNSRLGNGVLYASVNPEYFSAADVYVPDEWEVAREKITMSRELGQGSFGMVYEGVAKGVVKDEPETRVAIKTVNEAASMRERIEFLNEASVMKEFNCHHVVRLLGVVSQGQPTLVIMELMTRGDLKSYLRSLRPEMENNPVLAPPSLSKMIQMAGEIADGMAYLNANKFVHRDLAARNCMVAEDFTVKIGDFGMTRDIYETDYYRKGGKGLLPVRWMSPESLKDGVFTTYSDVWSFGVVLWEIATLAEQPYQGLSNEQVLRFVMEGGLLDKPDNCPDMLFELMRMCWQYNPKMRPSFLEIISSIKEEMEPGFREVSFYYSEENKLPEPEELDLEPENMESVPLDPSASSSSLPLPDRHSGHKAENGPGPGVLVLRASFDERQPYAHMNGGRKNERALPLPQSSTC
compound,measurement,setting,value
Oc1n[nH]c2nnc(-c3c(-c4ccccc4)nn4ccccc34)cc12,residual activity,[1],60%
same,residual activity,[2],84%
same,residual activity,[3],74%
same,residual activity,[4],84%
same,residual activity,[5],91%
same,residual activity,[6],102%
same,residual activity,[7],92%
same,residual activity,[8],97%
same,residual activity,[9],93%
same,residual activity,[10],47%
